Compound activity from PubChem.
A488 autofl: compound autofluorescence in A488 spectral region; compound autofluorescence, A488 spectral region, dye equivalency; Compound Type: qHTS ECL - MLSMR; max dye equivalency, M; 59,000 tested, 0.1% active; AID 591
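Intrinsic compound fluorescence is measured in 100 mM Tris buffer at pH 8.0 following 15 min incubation at room temperature. Intensities at 480 nm excitation/540 nm emission are calibrated to an on-plate A488 concentration series, giving dye-equivalent concentrations.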
Fluorescein fluor: compound autofluorescence in fluorescein spectral region | Compound autofluorescence, 480/540 nm, fluorescein-equivalent; active compounds read high | max fluorescein-equivalent concentration, M | 59,000 tested, 0.91% active; in the data active = max fluorescein-equivalent concentration above about 10 nM; inconclusive = between about 1.1 nM and that limit
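Compounds (23 nL) in 100 mM Tris pH 8.0, 15 min at room temperature, then fluorescence read at 480 nm excitation/540 nm emission. Signal converted to fluorescein-equivalent concentration from an on-plate fluorescein standard curve.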
Rhodamine fluor: compound autofluorescence in rhodamine spectral region. Rhodamine-region fluorescence, 547/598 nm, Tris buffer; active compounds read high. max dye-equivalent concentration, M. 59,000 tested, 0.05% active; in the data active = max dye-equivalent concentration above about 11 nM; inconclusive = between about 1.1 nM and that limit
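qHTS spectral profiling of compounds without any target or enzyme present, in pH 8.0 Tris buffer; plates were read after a 15-minute room-temperature incubation using the rhodamine-region filter set.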
Texas Red fluor: Texas Red region autofluorescence. max dye-equivalent concentration, M. 59,000 tested, 0.06% active. Compound fluorescence, Texas Red channel, 547/618 nm; active compounds read high. AID 587; in the data active = max dye-equivalent concentration above about 10 nM; inconclusive = between about 1.1 nM and that limit
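Dye-equivalent concentrations come from scaling compound signal (ex 547, em 618 nm) to six Texas Red standard concentrations run on every plate, after 15 min room-temperature incubation in pH 8.0 Tris (100 mM).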
Resorufin autofl: resorufin region autofluorescence; Compound fluorescence, resorufin region 547/598 nm, buffer; active compounds read high; max dye-equivalent concentration, M; 59,000 tested, 0.04% active
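Read-out: intrinsic compound fluorescence at ex 547/em 598 nm after 15 min at RT in pH 8.0 Tris (100 mM). Values expressed as resorufin-equivalent concentration from per-plate standard series.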
A647 autofl: A647 region autofluorescence | AID 592 | Compound fluorescence, A647 channel (570/671 nm), Tris buffer | max dye-equivalent concentration, M | 59,000 tested, under 10 active
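Fluorescence read (570 nm ex, 671 nm em) after 15 min RT incubation of compounds in 100 mM Tris buffer, pH 8.0; values expressed as dye-equivalent concentration against a six-point A647 standard series on each plate.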
Of the large screens only hits and unclear results are named; the others gave an inactive call; ! = not active in a repeat. Sampled rows, rich in hits. Any-hit rate of the full collection: about 0.95%. Unless noted, no rule for the calls is given here.

O=C(c1ccc(N2C(=O)C3CC=C(Cl)CC3C2=O)cc1)N1CCCCC1 (configuration not stated)	none
COc1ccc(C2C=C(c3ccc(Br)cc3)Nc3nc(N4C(=O)CCC4=O)nn32)cc1 (configuration not stated)	Fluorescein fluor 1.1e-08M
COc1ccc(-c2ccc(-c3noc(-c4ccccc4OC)n3)c(OC)n2)cc1	A488 autofl inconclusive, Fluorescein fluor 2.76e-08M
N#CC1=C(N)C(C#N)(C#N)C(c2cccnc2)C2CCCC=C12 (configuration not stated)	A488 autofl inconclusive, Fluorescein fluor 4.8e-08M
C=C[C@@H]1CN2CC[C@@H]1C[C@H]2[C@H](O)c1ccnc2ccc(OC)cc12	none
CCOC(=O)c1sc(N)c(C#N)c1COC(=O)CNC(=O)c1ccccc1	Fluorescein fluor 3e-08M
CCCCCCOC(=O)C(C#N)c1nc2ccccc2nc1N1CCCCC1 (configuration not stated)	Fluorescein fluor 1e-08M
CCOC(=O)c1sc(N)c(C#N)c1CSc1nc2ccc(OCC)cc2[nH]1	none
Cc1cnc(CNc2nc(-c3ccc(N(C)C)cc3)nc3ccccc23)cn1	Texas Red fluor inconclusive
CCCn1nc(-c2ccccc2)c2nc3ccccc3nc21	A488 autofl 1.1e-08M, Fluorescein fluor 2e-07M
O=S(=O)(Nc1nc2ccccc2nc1N1CCN(c2ccccn2)CC1)c1ccc(Cl)cc1	Fluorescein fluor 1.7e-08M
CC(C)(SCc1ccccc1)[C@H](N)C(=O)O	Fluorescein fluor inconclusive
CCOc1ccc(C2C(C#N)=C(N)SC(N)=C2C#N)cc1OCC	Fluorescein fluor 1.4e-08M
CNC(=O)[C@@H]1O[C@@H](n2cnc3c(N)ncnc32)[C@@H](O)[C@H]1O	Fluorescein fluor inconclusive, Texas Red fluor inconclusive
Nc1cc(C(=O)O)[nH]c(=O)n1	Fluorescein fluor 1.1e-08M
CCCCn1c2nc3ccccc3nc2c2c(=O)n(CCC)cnc21	Texas Red fluor inconclusive
C=CCNC(=O)C(C#N)c1nc2ccccc2nc1N1CCCCCC1 (configuration not stated)	Fluorescein fluor 1.3e-08M
N#Cc1c(N)sc2c1CCCCCC2	none
COc1ccc(NC(=O)N2CC3(CCN(S(C)(=O)=O)CC3)C2)cc1	Fluorescein fluor inconclusive
COc1cccc(NS(=O)(=O)c2ccc3c(c2)n(C)c(=O)c(=O)n3C)c1	none
CC1(C)CC(=O)C2=C(C1)OC(N)=C(C#N)C21CCN(Cc2ccccc2)CC1	A488 autofl inconclusive, Fluorescein fluor 3.17e-08M
CC(C)OC(=O)CC(=O)c1sc2nc3c(cc2c1N)CN(C)CC3	A488 autofl inconclusive, Fluorescein fluor 1.9e-07M
Cc1cccc(-n2c(O)c(C=Nc3ccc4c(c3)OCO4)c3ccccc3c2=O)n1	A488 autofl inconclusive, Fluorescein fluor 5.84e-08M
COc1cccc(NS(=O)(=O)c2ccc(S(=O)(=O)N3CCOCC3)cc2)c1	Fluorescein fluor 1.1e-08M
COc1ccc(CNC(=O)C(C#N)c2nc3ccccc3nc2N2CCCC2)cc1 (configuration not stated)	A488 autofl 2.1e-08M, Fluorescein fluor 3.5e-07M
CCOc1ccc(C2C(C#N)=C(N)SC(N)=C2C#N)cc1OC	Fluorescein fluor inconclusive
CCOc1ccccc1C1C(C#N)=C(N)SC(N)=C1C#N	Fluorescein fluor 1.3e-08M
CC(=O)N1CCN(c2ccc(N=Cc3c(O)n(Cc4ccccc4)c(=O)[nH]c3=O)cc2)CC1	Fluorescein fluor 1.9e-08M
O=C(CCN1C(=O)C2CC=C(Cl)CC2C1=O)N1CCCCC1 (configuration not stated)	A488 autofl inconclusive, Fluorescein fluor 2.9e-08M
NC(N)=NC(N)=Nc1ccc(S(N)(=O)=O)cc1	none
COc1ccc(C2=CC(c3ccc(Cl)cc3)n3cnnc3N2)cc1OC (configuration not stated)	A488 autofl inconclusive, Fluorescein fluor 3.5e-08M
O=C1c2cccc3c(N4CCCCC4)ccc(c23)C(=O)N1c1ccccn1	A488 autofl 1.34e-08M, Fluorescein fluor 2.66e-07M
O=S(=O)(Cc1ccccc1)N1CCc2ccccc21	A488 autofl inconclusive, Fluorescein fluor 3.42e-08M, Rhodamine fluor 2.09e-08M, Texas Red fluor 2.01e-08M, Resorufin autofl 1.59e-08M
CCOC(=O)CCSc1nc(C)cc(C(F)(F)F)c1C#N	Fluorescein fluor 1.5e-08M
COc1ccc([C@@H](Nc2ncccn2)c2cc3c(cc2O)OCO3)cc1	none
NC(N)=[N+]1CCc2ccccc2C1	Fluorescein fluor inconclusive
Cc1ccc(-c2c3c(=O)n(C)c(=O)n(C)c3c3c(C)cc(C)nn23)cc1	Fluorescein fluor 1.3e-08M, Texas Red fluor inconclusive
Cc1ccc(-c2c3c(=O)n(C)c(=O)n(C)c3cn2N2CCOCC2)cc1	Fluorescein fluor inconclusive
CC(=O)C1=C(C)OC(N)=C(C#N)C1c1ccco1 (configuration not stated)	Fluorescein fluor inconclusive
CO/N=C(\C(=O)N[C@@H]1C(=O)N2C(C(=O)[O-])=C(C[N+]3(C)CCCC3)CS[C@@H]12)c1csc(N)n1	Fluorescein fluor inconclusive
COc1ccccc1-c1ccc2ncnc(Nc3ccccc3)c2c1	none
NC(=O)N1c2ccccc2CC(=O)c2ccccc21	A488 autofl inconclusive, Fluorescein fluor 3.3e-08M
Cc1ccc(C(C)C)c(OCC(O)CN2CCOCC2)c1 (configuration not stated)	Fluorescein fluor inconclusive
COc1ccc(Oc2ncc3nc(CCc4ccccc4)c(=O)n(C)c3n2)cc1	none
CCn1nc(-c2ccccc2)c2nc3ccccc3nc21	A488 autofl 1.2e-08M, Fluorescein fluor 2.4e-07M
CCCC1C2CN(C(C)C)CC=C2C(C#N)=C(N)C1(C#N)C#N (configuration not stated)	A488 autofl inconclusive, Fluorescein fluor 5.1e-08M, Texas Red fluor inconclusive
Cc1cnc(CNc2ccnc(-c3ccoc3)n2)cn1	none
CC[C@@H]1CN2CCc3cc(OC)c(OC)cc3[C@H]2C[C@@H]1C[C@@H]1NCCc2cc(OC)c(OC)cc21	Fluorescein fluor inconclusive
CCOC(=O)N1CC=C2C(C#N)=C(N)C(C#N)(C#N)[C@H](c3ccc(OC(C)C)c(OCC)c3)[C@H]2C1	none
